# Bioassay records as filed in PubChem BioAssay.
# This excerpt belongs to a sample that is enriched for hits.
# mHTT-CaM PPI inh: mHTT-calmodulin interaction abrogation. P42858. AlphaScreen His-mHTT/GST-CaM binding, luminescence. inhibition, % at 15 µM. 3.6% of 190,000 active;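 further: 0% = both proteins with DMSO and 100% = one protein alone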
# Target sequence (P42858 whole entry, looked up, stated change not applied): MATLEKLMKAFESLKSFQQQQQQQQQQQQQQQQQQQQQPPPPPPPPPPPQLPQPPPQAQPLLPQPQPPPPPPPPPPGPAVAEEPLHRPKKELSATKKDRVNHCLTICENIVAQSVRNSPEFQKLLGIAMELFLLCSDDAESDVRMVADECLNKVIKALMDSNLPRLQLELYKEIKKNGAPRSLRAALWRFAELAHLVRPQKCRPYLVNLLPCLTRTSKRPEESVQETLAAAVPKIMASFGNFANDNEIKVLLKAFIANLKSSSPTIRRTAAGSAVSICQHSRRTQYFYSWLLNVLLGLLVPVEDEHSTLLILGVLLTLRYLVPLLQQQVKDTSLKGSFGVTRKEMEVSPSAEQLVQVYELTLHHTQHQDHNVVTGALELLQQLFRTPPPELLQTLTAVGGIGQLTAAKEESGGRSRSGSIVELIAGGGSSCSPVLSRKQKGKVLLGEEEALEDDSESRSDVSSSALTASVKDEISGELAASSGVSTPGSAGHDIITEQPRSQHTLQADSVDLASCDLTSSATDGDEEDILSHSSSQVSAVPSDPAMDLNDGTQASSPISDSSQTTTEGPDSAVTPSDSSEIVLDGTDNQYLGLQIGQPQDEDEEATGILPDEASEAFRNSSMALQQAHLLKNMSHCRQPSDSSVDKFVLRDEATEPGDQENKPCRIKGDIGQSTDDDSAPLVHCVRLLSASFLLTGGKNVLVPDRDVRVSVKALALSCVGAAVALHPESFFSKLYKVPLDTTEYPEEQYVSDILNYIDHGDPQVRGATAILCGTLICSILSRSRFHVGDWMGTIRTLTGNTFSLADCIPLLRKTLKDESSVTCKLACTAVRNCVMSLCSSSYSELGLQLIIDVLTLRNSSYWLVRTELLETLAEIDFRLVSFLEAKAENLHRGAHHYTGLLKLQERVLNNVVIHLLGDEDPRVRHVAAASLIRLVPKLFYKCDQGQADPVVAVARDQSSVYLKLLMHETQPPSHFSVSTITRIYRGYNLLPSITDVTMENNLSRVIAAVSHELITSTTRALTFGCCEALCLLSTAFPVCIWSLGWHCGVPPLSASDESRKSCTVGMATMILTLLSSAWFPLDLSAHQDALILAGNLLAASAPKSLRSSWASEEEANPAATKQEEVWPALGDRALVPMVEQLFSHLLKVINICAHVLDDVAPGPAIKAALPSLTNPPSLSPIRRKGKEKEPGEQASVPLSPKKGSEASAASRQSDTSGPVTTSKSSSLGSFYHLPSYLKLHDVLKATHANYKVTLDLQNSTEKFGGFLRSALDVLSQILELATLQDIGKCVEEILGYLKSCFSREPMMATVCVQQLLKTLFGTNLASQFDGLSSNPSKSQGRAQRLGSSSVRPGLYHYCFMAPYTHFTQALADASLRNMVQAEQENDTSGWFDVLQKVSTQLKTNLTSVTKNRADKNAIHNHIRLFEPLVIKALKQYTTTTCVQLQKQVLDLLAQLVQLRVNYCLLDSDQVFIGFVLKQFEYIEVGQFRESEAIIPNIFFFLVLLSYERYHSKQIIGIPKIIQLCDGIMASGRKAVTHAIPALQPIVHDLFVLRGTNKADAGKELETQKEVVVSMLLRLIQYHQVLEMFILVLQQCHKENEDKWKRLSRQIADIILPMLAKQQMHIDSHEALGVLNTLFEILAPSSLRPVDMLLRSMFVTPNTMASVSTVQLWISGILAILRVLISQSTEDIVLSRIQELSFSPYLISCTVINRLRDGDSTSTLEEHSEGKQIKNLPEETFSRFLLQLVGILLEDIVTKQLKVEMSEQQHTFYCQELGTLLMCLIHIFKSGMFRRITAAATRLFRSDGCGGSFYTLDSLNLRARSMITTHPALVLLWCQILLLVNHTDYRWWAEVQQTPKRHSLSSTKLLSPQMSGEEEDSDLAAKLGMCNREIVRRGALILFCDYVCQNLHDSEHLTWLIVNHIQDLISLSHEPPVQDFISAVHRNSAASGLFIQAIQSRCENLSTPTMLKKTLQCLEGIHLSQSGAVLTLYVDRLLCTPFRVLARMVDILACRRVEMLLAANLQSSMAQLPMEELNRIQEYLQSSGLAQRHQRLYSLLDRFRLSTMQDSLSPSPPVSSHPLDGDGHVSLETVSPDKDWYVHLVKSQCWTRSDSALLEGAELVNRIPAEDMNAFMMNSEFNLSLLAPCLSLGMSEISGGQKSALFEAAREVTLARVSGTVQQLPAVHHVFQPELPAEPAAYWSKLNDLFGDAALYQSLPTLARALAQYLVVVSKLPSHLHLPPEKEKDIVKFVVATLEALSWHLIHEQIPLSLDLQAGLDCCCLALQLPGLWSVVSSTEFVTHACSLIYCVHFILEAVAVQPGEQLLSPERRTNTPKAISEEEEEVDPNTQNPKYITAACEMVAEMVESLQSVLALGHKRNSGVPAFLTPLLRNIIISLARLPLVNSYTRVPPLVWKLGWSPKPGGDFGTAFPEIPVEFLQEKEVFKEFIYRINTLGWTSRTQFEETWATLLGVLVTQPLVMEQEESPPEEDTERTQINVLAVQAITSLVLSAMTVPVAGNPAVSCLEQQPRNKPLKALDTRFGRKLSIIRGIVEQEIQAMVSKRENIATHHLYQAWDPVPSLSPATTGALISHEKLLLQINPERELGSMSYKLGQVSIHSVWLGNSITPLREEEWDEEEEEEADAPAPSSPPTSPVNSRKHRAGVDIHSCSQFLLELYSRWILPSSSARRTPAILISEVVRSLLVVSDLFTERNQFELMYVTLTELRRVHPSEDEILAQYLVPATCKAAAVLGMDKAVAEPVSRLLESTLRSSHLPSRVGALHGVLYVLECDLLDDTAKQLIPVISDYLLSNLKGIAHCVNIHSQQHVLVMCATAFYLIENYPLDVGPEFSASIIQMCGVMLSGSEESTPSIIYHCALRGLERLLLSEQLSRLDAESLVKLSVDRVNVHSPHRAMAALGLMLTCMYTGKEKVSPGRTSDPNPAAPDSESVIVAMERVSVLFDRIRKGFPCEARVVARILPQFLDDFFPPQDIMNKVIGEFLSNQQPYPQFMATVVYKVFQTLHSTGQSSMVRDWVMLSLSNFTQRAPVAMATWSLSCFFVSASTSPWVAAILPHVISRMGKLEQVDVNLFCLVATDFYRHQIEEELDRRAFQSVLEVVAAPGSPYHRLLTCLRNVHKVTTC
# Pf apPOL block: Pf-apPOL DNA polymerase inhibition; Recombinant Pf-apPOL, molecular beacon fluorescence, 1.5 h; inhibition, % at 10 µM; 0.25% of 210,000 active; AID 1794808
# Numbers without * were called inactive; . = not tested or not shown. No stated cut-off is given here; in the data, active means inhibition above about 50%; inactive means the rest.
SMILES,mHTT-CaM PPI inh,Pf apPOL block
O=C(/C=C/c1ccc2c(c1)OCO2)Nc1c2c(nn1-c1ccc([N+](=O)[O-])cc1)CSC2,37,-2
Cc1nc(Nc2ccc(O)cc2)nc(Nc2ccc(O)cc2)c1[N+](=O)[O-],57*,0
S=c1sc2c(N3CCc4ccccc43)ncnc2n1-c1ccccc1,-2,.
COc1ccccc1-n1nnc(C(=O)NCc2ccccc2Cl)c1N,3,2
COc1ccc(C2=CC(c3cc(OC)c(OC)c(OC)c3)n3nnnc3N2)cc1 (centres undefined),5,10
CC(C)N1C(=O)C(C)(C(=O)NCc2ccccc2)Oc2cccnc21 (centres undefined),-5,-3
COc1ccc(NC2=CC(=NS(=O)(=O)c3ccc(Cl)cc3)c3ccccc3C2=O)cc1,35,0
CC(=Cc1ccccc1)C=C1SC(=S)N(C2CC(=O)N(CCCCCC(=O)O)C2=O)C1=O (centres undefined),53*,-94
COCCn1cc2c3c(cccc31)CN(C(=O)c1ccc(Br)o1)CC2,76*,-7
O=C1Nc2ccccc2Oc2cc([N+](=O)[O-])cc(Oc3ccc(Br)cc3)c21,42,-7
Cc1cc2ccccc2n1CCNC(=O)C(C)(C)Oc1ccc(Cl)cc1,60*,-2
COCCNC(=O)C1(C)CCC(=O)N1Cc1ccco1 (centres undefined),6,0
Cc1ccc2cccc(NC(=O)C(F)(F)F)c2n1,28,1
Cc1ccccc1CN1Cc2cccc3c2[C@H](C=CC3)CC1=O,100*,-3
Cc1ccc(C)c(N=Cc2cccc([N+](=O)[O-])c2)c1,1,6
CC(C)(C)C(=O)Nc1nnc(SCc2cccc(C(F)(F)F)c2)s1,-23,-3
CCCCN1C(=O)/C(=C2/SC(N3CCOCC3)=NC2=O)c2ccccc21,1,6
COc1cc(C2Nc3ccc([N+](=O)[O-])cc3C3C=CCC32)cc(OC)c1OC (centres undefined),71*,2
COc1cccc(CNCc2ccccc2[N+](=O)[O-])c1OC,5,-3
COc1ccccc1Oc1ccc2c(c1)C(=O)N(c1cccc3ncccc13)C2=O,75*,-5
CSc1ccc(Cl)c(C(=O)Nc2c(C)n(C)n(-c3ccccc3)c2=O)c1,-2,63*
Cc1ccc(N2C(=O)CC(N3CCc4ccccc4C3)C2=O)cc1C (centres undefined),0,-9
COc1ccc2cc3cc(C(=O)NC4CCCCCC4)oc3nc2c1,-5,1
COc1ccc(N2C(=O)CSC23CCCCC3)cc1,-4,-9
CC(=O)NC(c1cccc([N+](=O)[O-])c1)c1ccc2cccnc2c1O (centres undefined),100*,1
SMILES,mHTT-CaM PPI inh,Pf apPOL block
CSc1nnc(-c2nn(C)c3c2CN(C(=O)c2ccc(C#N)cc2)CC3)n1C,-2,-4
Cc1nc(C(=O)NCc2ccc(N3CCCCC3)cc2)c(C)n1C1CCN(C)CC1,44,-7
Cc1ccc(NC(=O)CN2CCc3ccccc3C2C(=O)N2CCC(C)CC2)cc1C (centres undefined),10,-4
O=C(CCNc1ccc(F)c(Cl)c1)c1ccccc1,-7,12
N#CC1=C(N)Oc2n[nH]c(-c3ccc4c(c3)OCO4)c2C1c1ccc2c(c1)OCO2 (centres undefined),26,-14
COCc1[nH]nc2c1C(c1cccs1)C(C#N)=C(N)O2 (centres undefined),-6,.
CCNc1cc(N2CCCC(CCC(=O)NCc3ccc(OC)cc3)C2)ncn1 (centres undefined),-4,-6
COCCCNC(=O)C1CCN(C(=O)c2cccnc2-c2ccccc2C)CC1,-6,-6
COc1ccccc1NC(=O)c1nnn(Cc2ccccc2)c1N,5,0
Cc1sc2ccn(C)c(=O)c2c1C(=O)NC(C)c1ccc(F)cc1 (centres undefined),8,-1
CCn1cc(C(=O)Nc2ccccn2)c(=O)c2cc(Cl)ccc21,-18,0
CCc1ccc(C2C(C#N)=C(N)N(c3ccccc3)C3=C2C(=O)CC(C)(C)C3)s1 (centres undefined),50*,-8
O=C(CCC(=O)NC1CCCCC1)Nc1noc2ccccc12,2,-6
COc1cc(N=c2oc3c(O)cc(C(C)(C)C)cc3cc2C(N)=O)cc(OC)c1,56*,-8
COc1cccc(-c2nn(CC(=O)N3CCc4ccccc43)c(=O)c3nc(C)sc23)c1,-2,-5
COc1ccc(Nc2ncc3c(n2)CCN(Cc2ccccc2OC)C3)c(OC)c1,45,-3
Cc1cc(Cl)ccc1OCC(O)CNC(C)c1ccccc1 (centres undefined),58*,-1
COc1cc(C2CC(=O)Oc3c(C(CCN4CCOCC4)c4ccc(N(C)C)cc4)c(OC)cc(OC)c32)cc(OC)c1OC (centres undefined),65*,-4
O=[N+]([O-])c1cccc(C=Cc2ccccn2)c1,.,-1
O=C(O)CCCc1nc2ccccc2[nH]1,-6,-2
COc1ccc(/C=C2\C(=O)c3ccc(C(=O)O)cc3C2=O)cc1OC,3,-10
CCn1ccc2ccn(Cc3nc(Cc4ccccc4)no3)c(=O)c21,-11,1
Cn1nc(C(=O)NCc2ccc(F)cc2)c2c1CCN(C(=O)C1CC1)C2,29,-8
CC(C)(C)n1nc2c(c1NC(=O)c1cccc(Cl)c1)CSC2,39,-7
O=C(Nc1ccc(F)c(Cl)c1)c1cc([N+](=O)[O-])nn1Cc1ccccc1,92*,-7
SMILES,mHTT-CaM PPI inh,Pf apPOL block
CCN1c2cc(C)ccc2-n2cccc2C12CCN(C(=O)Nc1cccc(OC)c1)CC2,56*,4
Cc1ccc(NC(=O)c2ccc(Br)cc2)cc1[N+](=O)[O-],14,-9
Cc1ccc2ncc3c(=O)n(CC(=O)Nc4cccc(F)c4)[nH]c3c2c1,81*,0
O=C(NCc1cccs1)c1ccc(-n2cccn2)nn1,-14,-1
CCCC(=O)NC(c1ccccc1)c1ccc2cccnc2c1O (centres undefined),100*,-4
CN1CCN(Cc2cncc(-c3cc4ccccc4s3)c2)CC1,55*,-1
O=C1OC(c2ccc(Cl)c([N+](=O)[O-])c2)=N/C1=C/c1ccc2c(c1)OCO2,4,1
O=C1C(=C(c2ccccc2)c2ccccc2)C(=O)c2ccccc21,61*,-11
O=C(C(Cc1ccccc1)N1C(=O)c2ccccc2C1=O)N1CCN(CCO)CC1 (centres undefined),5,-7
O=C(CCS(=O)(=O)c1ccccc1)NCC1CCN(C(=O)Oc2ccccc2)CC1,-4,-1
CCCn1ccc2sc(C)c(C(=O)N3CCN(c4ccccc4)CC3)c2c1=O,35,2
CC(C)N1CC(C(=O)Nc2ccc(F)c([N+](=O)[O-])c2)CC1=O (centres undefined),4,1
CCOc1cccc(CN2CCCCCC2)c1O,5,-3
Cc1nn2c(=O)/c(=C/c3cccs3)sc2nc1=O,4,18
CC1CCc2cc(F)ccc2N1C(=O)C12CCC(C1)C(C)(C)C2=O (centres undefined),-4,-3
Cc1ccc(C(=O)N2CCCn3nc(-c4ccc(Cl)cc4)cc3C2)s1,71*,3
CCCCC(=O)NC(c1ccc([N+](=O)[O-])cc1)c1ccc2cccnc2c1O (centres undefined),100*,3
Cc1ccc(S(=O)(=O)NCCC2CCN(C(=O)c3ccccc3)CC2)c(C)c1,53*,-1
Fc1ccc(Cc2nc3ccccc3nc2SCc2cccnc2)cc1,-6,-5
